Measurements reported in PubChem BioAssay (Tox21).
Values joined by “and” are separate entries in the source; they are usually repeats but may differ in a detail not shown here. Identical values can stand only once. Results filed as inconclusive are left out. Where a structure was tested more than once in an assay, its records may differ in their call. Active and inactive are the calls of the source. Unless noted, calls come from the whole dose curve; as a rule, active = well fitted curve in the direction sought with a large enough effect in the repeat runs; inconclusive = weak or mixed curves; inactive = no such curve, though single readings can be large; an effect the other way counts as inactive or inconclusive.

Legend:
[1] = qHTS assay to identify small molecule antagonists of the glucocorticoid receptor (GR) signaling pathway - cell viability counter screen (AID 720693); note: nearly all actives have a fitted effect of over 55% in size; note: potency is the fitted concentration of half-maximal effect
[2] = qHTS assay for identifying genotoxic compounds that show differential cytotoxicity against isogenic chicken DT40 cell lines with known DNA damage response pathways - wild type cell line (AID 743012); note: nearly all actives have a fitted effect of over 60% in size; note: potency is the fitted concentration of half-maximal effect
Procedure, shortened: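 Quantitative HTS on parental DT40 cells: 40 h compound treatment at 37 C/5% CO2, with viability then determined by CellTiter-Glo luminescence. Values serve as the DNA repair-proficient reference for differential cytotoxicity.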

[3] = qHTS assay for identifying genotoxic compounds that show differential cytotoxicity against isogenic chicken DT40 cell lines with known DNA damage response pathways - Rev3 mutant cell line (AID 743014); note: nearly all actives have a fitted effect of over 55% in size; note: potency is the fitted concentration of half-maximal effect
[4] = qHTS assay for identifying genotoxic compounds that show differential cytotoxicity against isogenic chicken DT40 cell lines with known DNA damage response pathways - Rad54/Ku70 mutant cell line (AID 743015); note: nearly all actives have a fitted effect of over 60% in size; note: potency is the fitted concentration of half-maximal effect
[5] = qHTS assay to identify small molecule antagonists of the thyroid receptor (TR) signaling pathway - cell viability counter screen (AID 743064); note: nearly all actives have a fitted effect of over 50% in size; note: potency is the fitted concentration of half-maximal effect
Procedure, shortened: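 Rat GH3 pituitary tumor cells stably expressing two TR response elements driving luciferase were plated, rested 4 h, then dosed with library compounds and T3 (1 nM final). After 23.5 h at 37 °C, CellTiter-Fluor was added for 30 min and fluorescence recorded.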

[6] = qHTS assay to identify small molecule antagonists of the androgen receptor (AR) signaling pathway - cell viability counter screen (AID 743033; note: nearly all actives have a fitted effect of over 45% in size)
[7] = qHTS assay to identify small molecule antagonists of the androgen receptor (AR) signaling pathway using the MDA cell line - cell viability counter screen (AID 743041; note: nearly all actives have a fitted effect of over 45% in size; note: potency is the fitted concentration of half-maximal effect)
Procedure, shortened: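 Viability counter screen run alongside the AR antagonist reporter: cells seeded 5 h before compound, R1881 added, 16 h incubation at 37C without CO2, fluorescent CellTiter-Fluor signal quantified.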

[8] = molecular target: Androgen receptor (Homo sapiens) (UniProt P10275); assay: qHTS assay to identify small molecule antagonists of the androgen receptor (AR) signaling pathway (AID 743035; active = well fitted inhibition curve with a large enough effect in the signal ratio in the repeat runs, not every such curve was filed as active; the % refers to the signal ratio)
Procedure, shortened: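 Cell line: GeneBLAzer AR-UAS-bla GripTite (HEK293). Stimulus: R1881 added after compound. Exposure: 16 h, 37C, 5% CO2. Readout: LiveBLAzer B/G FRET fluorescence after 2 h at room temperature.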

[9] = molecular target: Androgen receptor (Homo sapiens) (UniProt P10275); assay: qHTS assay to identify small molecule agonists of the androgen receptor (AR) signaling pathway (AID 743036; active = well fitted activation curve with a large enough effect in the signal ratio in the repeat runs, with a control signal flat, not every such curve was filed as active; the % refers to the signal ratio; note: potency is the fitted concentration of half-maximal effect)
Procedure, shortened: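 Quantitative HTS of the Tox21 10K library in HEK293 cells bearing a stably integrated UAS-controlled beta-lactamase reporter. Compound exposure lasted 16 h at 37C. Reporter activity was detected by FRET substrate fluorescence after 2 h at room temperature.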

[10] = molecular target: Androgen receptor (Homo sapiens) (UniProt P10275); assay: qHTS assay to identify small molecule antagonists of the androgen receptor (AR) signaling pathway using the MDA cell line (AID 743042; note: nearly all actives have a fitted effect of over 55% in size)
Procedure, shortened: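 MDA-kb2 cells (human breast carcinoma, stably carrying an MMTV-luciferase reporter responsive to AR and GR) were plated at 3,000 cells/well and preincubated 5 hr at 37C, then given compound plus R1881 agonist for 16 h. ONE-Glo luminescence was read.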
% is set by controls: 0 for no effect and ±100 for the full control effect.

Androgen receptor (Homo sapiens), sequence (P10275 whole entry, looked up): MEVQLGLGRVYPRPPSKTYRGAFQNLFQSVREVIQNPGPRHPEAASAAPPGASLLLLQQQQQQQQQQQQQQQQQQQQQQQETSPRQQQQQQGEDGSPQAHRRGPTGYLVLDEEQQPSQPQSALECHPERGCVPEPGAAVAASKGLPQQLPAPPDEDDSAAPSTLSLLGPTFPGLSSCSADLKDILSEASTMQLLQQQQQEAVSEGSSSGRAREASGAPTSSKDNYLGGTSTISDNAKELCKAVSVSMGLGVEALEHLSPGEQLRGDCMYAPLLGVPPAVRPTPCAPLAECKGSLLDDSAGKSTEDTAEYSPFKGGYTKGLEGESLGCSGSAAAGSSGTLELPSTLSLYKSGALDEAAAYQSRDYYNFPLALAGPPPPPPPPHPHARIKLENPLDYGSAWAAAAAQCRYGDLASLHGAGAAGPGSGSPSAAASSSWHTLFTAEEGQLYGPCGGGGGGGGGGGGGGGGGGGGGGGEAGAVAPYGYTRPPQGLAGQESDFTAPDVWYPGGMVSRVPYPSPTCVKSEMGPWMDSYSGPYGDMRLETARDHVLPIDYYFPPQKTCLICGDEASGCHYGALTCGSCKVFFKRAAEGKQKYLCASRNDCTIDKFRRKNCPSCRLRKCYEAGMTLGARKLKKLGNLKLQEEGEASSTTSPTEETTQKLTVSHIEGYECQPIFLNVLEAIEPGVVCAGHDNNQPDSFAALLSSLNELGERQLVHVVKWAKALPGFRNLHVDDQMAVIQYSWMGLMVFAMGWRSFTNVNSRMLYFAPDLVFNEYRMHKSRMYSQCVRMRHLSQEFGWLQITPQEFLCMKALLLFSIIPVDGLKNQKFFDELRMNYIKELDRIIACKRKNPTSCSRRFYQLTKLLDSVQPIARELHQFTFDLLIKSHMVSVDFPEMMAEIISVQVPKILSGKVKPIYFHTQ

O=C(O)c1cc(O)c2ccccc2c1O
inactive: Potency [1]
active: Potency [2] 6.11 µM | Potency [3] 5.45 µM | Potency [4] 6.11 µM | Potency [5] 9.69 µM

O=C1C(c2[nH]c3ccc(S(=O)(=O)O)cc3c2O)=Nc2ccc(S(=O)(=O)O)cc21
inactive: Potency [1] | Potency [2] | Potency [3] | Potency [6] | Potency [7] | Potency [5]

CC(C)OC(=O)C(O)(CC(=O)O)CC(=O)O
inactive: Potency [1] | Potency [2] | Potency [3] | Potency [6] | Potency [8] | Potency [9] | Potency [7] | Potency [10] | Potency [5]

CCCC1CCC(=O)CC1
inactive: Potency [1] | Potency [2] | Potency [3] | Potency [4] | Potency [7] | Potency [5]

OC12N=C(c3ccccc3)SC1Cc1cc(Cl)ccc12 (configuration not stated)
active: Potency [2] 68.6 µM | Potency [3] 68.6 µM | Potency [4] 43.3 µM
inactive: Potency [1] | Potency [7]

NC(=O)c1cccc([N+](=O)[O-])c1
inactive: Potency [1] | Potency [2] | Potency [3] | Potency [4] | Potency [8] | Potency [7] | Potency [10] | Potency [5]

Cc1ccc(N/N=c2\c(=O)cc/c(=N\Nc3ccc(S(=O)(=O)O)cc3)c2=O)c(C)c1
active: Potency [7] 27.3 µM | Potency [5] 61.1 µM
inactive: Potency [1] | Potency [2] | Potency [3] | Potency [4] | Potency [6]

O=C(O)O
inactive: viability change, negative = cytotoxic [1] 4.34% [at 7.04 µM] | activity change, negative = cytotoxicity [2] -8.76% [at 8.52 µM] | activity, negative = cytotoxicity [3] -2.82% [at 8.53 µM] | activity change, negative = cytotoxicity [4] -2.06% [at 8.55 µM] | viability change, negative = cytotoxic [7] -5.91% [at 8.47 µM] | activity change, negative = cytotoxic [5] -0.346% [at 8.44 µM]

CC(CCc1ccccc1)NCC(O)c1ccc(O)c(C(N)=O)c1 (configuration not stated)
active: Potency [5] 30.6 µM
inactive: Potency [1] | Potency [2] | Potency [3] | Potency [4] | Potency [7]

CCCCNS(=O)(=O)c1ccc(C)cc1
inactive: Potency [1] | Potency [2] | Potency [3] | Potency [6] | Potency [7] | Potency [5]

CC(C)CCOC(=O)/C=C/c1ccccc1
inactive: Potency [1] | Potency [2] | Potency [3] | Potency [4] | Potency [7] | Potency [5]

CC(=O)CC(=O)Nc1ccc(S(=O)(=O)O)cc1
inactive: Potency [1] | Potency [2] | Potency [3] | Potency [4] | Potency [6] | Potency [7] | Potency [5]

CN(C)Cc1cc(C(C)(C)C)c(O)c(C(C)(C)C)c1
active: Potency [2] 17.2 µM | Potency [3] 17.2 µM | Potency [4] 17.2 µM
inactive: Potency [1] | Potency [7]

Nc1cc(Cl)c(O)c(Cl)c1
active: Potency [2] 10.9 µM | Potency [3] 15.4 µM
inactive: Potency [1] | Potency [6] | Potency [7] | Potency [10]

O=S(=O)(O)c1ccc(N=Nc2c(O)ccc3ccccc23)cc1
active: Potency [2] 61.1 µM | Potency [3] 30.6 µM | Potency [4] 54.5 µM | Potency [7] 27.3 µM | Potency [5] 30.6 µM
inactive: Potency [1]

C=Cc1cccc(C)c1
inactive: Potency [1] | Potency [2] | Potency [3] | Potency [4] | Potency [7] | Potency [5]

C/C=C/C=C/COC(=O)C(C)C
inactive: Potency [1] | Potency [6] | Potency [7]
active: Potency [2] 13.7 µM | Potency [3] 13.7 µM

CCCC(=O)OC(C)(C)Cc1ccccc1
inactive: Potency [1] | Potency [2] | Potency [3] | Potency [4] | Potency [6] | Potency [7] | Potency [5]

c1ccsc1
inactive: Potency [1] | Potency [2] | Potency [3] | Potency [6] | Potency [8] | Potency [7] | Potency [10] | Potency [5]
active: Potency [9] 5.9 µM

Clc1ccnc(Cl)n1
inactive: Potency [1] | Potency [2] | Potency [3] | Potency [4] | Potency [6] | Potency [7] | Potency [5]

CC1=Nc2ccccc2C1(C)C
inactive: Potency [1] | Potency [2] | Potency [3] | Potency [6] | Potency [7] | Potency [5]

COC(=O)c1ccccc1C
inactive: Potency [1] | Potency [2] | Potency [3] | Potency [4] | Potency [7] | Potency [5]

Nc1nc2c(ncn2COCCO)c(=O)[nH]1
active: Potency [2] 2.54 µM | Potency [3] 2.27 µM
inactive: Potency [1] | Potency [6] | Potency [7]

CCCCCCCCCCC[C@@H](C[C@@H]1OC(=O)[C@H]1CCCCCC)OC(=O)[C@H](CC(C)C)NC=O
active: Potency [2] 1.06 µM | Potency [3] 0.376 µM
inactive: Potency [1] | Potency [6] | Potency [7] | Potency [5]

O=C(O)c1ccc2cc(C(=O)O)ccc2c1
inactive: Potency [1] | Potency [2] | Potency [3] | Potency [4] | Potency [7] | Potency [5]

Cc1cc(-c2ccc(N=Nc3cc(S(=O)(=O)O)c4ccccc4c3N)c(C)c2)ccc1N=Nc1cc(S(=O)(=O)O)c2ccccc2c1N
inactive: Potency [1]
active: Potency [2] 0.548 µM | Potency [3] 0.388 µM | Potency [4] 0.346 µM | Potency [5] 61.4 µM

CC1(C)[C@@H](O)CC[C@]2(C)[C@H]3C(=O)C=C4[C@@H]5C[C@@](C)(C(=O)O)CC[C@]5(C)CC[C@@]4(C)[C@]3(C)CC[C@@H]12
inactive: Potency [1] | Potency [2] | Potency [8] | Potency [9] | Potency [7] | Potency [10]
2.37 µM (active) and inactive: Potency [4]
active: Potency [5] 29.8 µM and 24.1 µM
5.96 µM (active) and inactive: Potency [3]

C#C[C@]1(O)CC[C@H]2[C@@H]3[C@H](C)CC4=C(CCC(=O)C4)[C@H]3CC[C@@]21C
active: Potency [2] 10.6 µM | Potency [3] 29.8 µM | Potency [4] 21.1 µM
inactive: Potency [1] | Potency [7]

C=C(C)C(=O)OCCCCCCCCCC
inactive: Potency [1] | Potency [2] | Potency [3] | Potency [4] | Potency [7] | Potency [5]

CCCCCCC1CCCC(=O)O1 (configuration not stated)
inactive: Potency [1] | Potency [2] | Potency [3] | Potency [4] | Potency [6] | Potency [5]

OC[C@H]1O[C@H](O[C@H]2O[C@H](CO)[C@@H](O)[C@H](O)[C@H]2O)[C@H](O)[C@@H](O)[C@@H]1O
inactive: Potency [1] | Potency [2] | Potency [3] | Potency [6] | Potency [8] | Potency [7] | Potency [10] | Potency [5]

COc1cc(C)ccc1O
inactive: Potency [1] | Potency [2] | Potency [3] | Potency [4] | Potency [7]

Cc1cc(=O)oc2cc(O)cc(O)c12
inactive: Potency [1] | Potency [2] | Potency [3] | Potency [6] | Potency [10]

CCc1cccc(CC)c1NC(=O)CN(CC(=O)O)CC(=O)O
inactive: Potency [1] | Potency [2] | Potency [3] | Potency [7]

CNC(=O)c1ccccc1Sc1ccc2c(/C=C/c3ccccn3)n[nH]c2c1
active: Potency [2] 2.11 µM | Potency [3] 2.37 µM
inactive: Potency [1] | Potency [7] | Potency [5]

O=C(O)c1cc(N=Nc2ccc([N+](=O)[O-])cc2)ccc1O
active: Potency [1] 21.5 µM | Potency [7] 47.7 µM
inactive: Potency [2] | Potency [3]

O=c1oc2cc(O)ccc2c2oc3cc(O)ccc3c12
inactive: Potency [1] | Potency [2] | Potency [3] | Potency [7] | Potency [5]

CCCCCc1ccc(Cl)cc1
inactive: Potency [1] | Potency [2] | Potency [3] | Potency [6] | Potency [7] | Potency [5]

Cc1c(C)c([N+](=O)[O-])c(C(C)(C)C)c([N+](=O)[O-])c1C
inactive: Potency [1] | Potency [2] | Potency [4] | Potency [6] | Potency [7]

CCn1c2ccccc2c2cc([N+](=O)[O-])ccc21
inactive: Potency [1] | Potency [6] | Potency [7] | Potency [5]
active: Potency [2] 48.6 µM | Potency [3] 27.3 µM

O=C(/C=C/c1ccc(O)c(O)c1)O[C@@H](C(=O)O)[C@@H](OC(=O)/C=C/c1ccc(O)c(O)c1)C(=O)O
inactive: Potency [1] | Potency [2] | Potency [3] | Potency [6] | Potency [5]

CCN(CCN)c1cccc(C)c1
inactive: Potency [1] | Potency [4] | Potency [6] | Potency [7]
69.2 µM (active) and inactive: Potency [2]

O=c1[nH]c2ccccc2n1CCCN1CCN(C(c2ccccc2)c2ccccc2)CC1
active: Potency [2] 5.96 µM | Potency [3] 6.68 µM | Potency [5] 23.7 µM
inactive: Potency [1] | Potency [6] | Potency [7]
